# Assay results reported in PubChem BioAssay.
# The source made the active and inactive calls.
# Experiments:
# [1] = tested on: Plasmodium falciparum Sir2 (PF13_0152, Sir2A); assay: Plasmodium falciparum Sir2A binding compounds – biochemical, small-molecule microarray, 635 nm fluorescence, primary screen (AID 1098); conditions: fluorescence 635 nm, higher = more signal;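 note: score merges spot fluorescence intensity with its signal-to-noise ratio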
# [2] = probe aDKK1 binding to arrayed compounds – biochemical, biotinylated probe, 635/667 nm fluorescence, primary screen (AID 1099); conditions: small-molecule microarray, higher = more signal;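 note: score merges 667nm spot fluorescence with signal to noise across triplicate slides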
# [3] = probe aCHRDL2 binding to arrayed compounds – biochemical, biotinylated probe, 635/667 nm fluorescence, primary screen (AID 1100); conditions: small-molecule microarray, higher = more signal
# [4] = change in splice reporter luminescence, either direction, cell-based, HEK293, spliceosome inhibition project, primary screen (AID 1101); conditions: HEK293 splicing luciferase reporter, 24 h, higher = more signal, called active from +8 up or from −8 down;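 note: HEK293 cells carrying a splicing-competent luciferase reporter gene; test concentration not given here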
# [5] = target: Fibroblast growth factor 10 (Homo sapiens) (UniProt O15520); assay: compounds binding fibroblast growth factor 10 – biochemical, small-molecule microarray, 635 nm fluorescence, primary screen (AID 1102); conditions: FGF10 binding, fluorescence 635 nm, higher = more signal
# [6] = tested on: glycogen synthase kinase-3 (GSK3A per assay name; protocol says GSK3B); assay: compounds binding glycogen synthase kinase-3 – biochemical, small-molecule microarray, 635 nm fluorescence, GSK3A, primary screen (AID 1103); conditions: fluorescence 635 nm, higher = more signal; note: the record names both GSK3A and GSK3B
# [7] = target: Epidermal growth factor receptor (Homo sapiens) (UniProt P00533); assay: compounds binding epidermal growth factor receptor – biochemical, small-molecule microarray, 635 nm fluorescence, primary screen (AID 1104); conditions: EGFR binding, higher = more signal;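 note: score merges 667 nm emission intensity with spot signal to noise over triplicate slides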
# [8] = target: Follistatin-related protein 3 (Homo sapiens) (UniProt O95633); assay: compounds binding follistatin-related protein 3 – biochemical, small-molecule microarray, 635 nm fluorescence, primary screen (AID 1105); conditions: FSTL3 binding, higher = more signal;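 note: score merges emission near 667 nm and signal to noise per printed spot across three slides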
# [9] = target: Dickkopf-related protein 1 (Homo sapiens) (UniProt O94907); assay: small molecules binding DKK1 protein – biochemical, small-molecule microarray, 635 nm fluorescence scan, primary screen (AID 1106); conditions: higher = more signal;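 note: score merges emission near 667 nm with signal to noise over three replicate slides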
# [10] = tested on: Inhibin beta A chain (activin A); assay: small molecules binding activin A – biochemical, small-molecule microarray, 635 nm fluorescence scan, primary screen (AID 1107); conditions: INHBA, higher = more signal;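 note: mouse activin A protein probed at 4.33 µg/mL on printed slides; score merges bound-protein fluorescence near 667 nm with spot signal-to-noise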
# [11] = tested on: Human papillomavirus type 1a protein E7 (residues 44-93); assay: small molecules binding HPV E7 44-93 – biochemical, small-molecule microarray, residues 44-93, 635 nm fluorescence, primary screen (AID 1108); conditions: fluorescence 635 nm, higher = more signal;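 note: E7 fragment applied at 1 µg/mL in TBST for 1 h at 4 C; score combines spot fluorescence with its signal to noise ratio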
# [12] = hepatitis C replication reporter changes, two-sided – Huh7 cells, luciferase reporter, HCV replication inhibitor project, primary screen (AID 1109); conditions: Huh7 HCV replicon luciferase reporter, 48 h; higher = more signal;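 note: huh7 hepatoma cells harbouring a luciferase neomycin HCV replicon reporter; luciferase luminescence as measure of HCV replicon replication; test concentration not given here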
# [13] = target: Left-right determination factor 2 (Homo sapiens) (UniProt O00292); assay: small molecules binding LEFTY2 protein – biochemical, small-molecule microarray, 635 nm fluorescence scan, primary screen (AID 1110); conditions: higher = more signal
# [14] = target: Calmodulin-1 (Homo sapiens) (UniProt P0DP23); assay: small molecules binding calmodulin-1 with EGTA – biochemical, small-molecule microarray, Cy5-labelled CALM1, profiling panel (AID 1111); conditions: Cy5-CALM1 binding fluorescence, higher = more signal;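 note: labelled calmodulin applied in Tris saline Tween buffer holding calcium plus EGTA and DTT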
# [15] = target: Calmodulin-1 (Homo sapiens) (UniProt P0DP23); assay: small molecules binding Ca-loaded calmodulin-1 – biochemical, small-molecule microarray, Cy5-labelled CALM1, plus calcium, artefact control for SMM control-protein annotation, profiling panel (AID 1112); conditions: Cy5-CALM1 binding fluorescence, higher = more signal;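 note: score merges spot fluorescence with signal to noise from triplicate slides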
# [16] = probe aWnt5a binding to arrayed compounds – biochemical, biotinylated probe, 635/667 nm fluorescence, primary screen (AID 1113); conditions: small-molecule microarray, higher = more signal;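 note: score merges 667 nm fluorescence intensity with signal-to-noise per printed feature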
# [17] = probe aShh binding to arrayed compounds – biochemical, biotinylated probe, 635/667 nm fluorescence, primary screen (AID 1114); conditions: small-molecule microarray, higher = more signal;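 note: probe is biotin-labelled aShh protein from a stem cell growth factor screen; measures binding of labelled protein to compounds printed on the slide; score merges feature fluorescence at 667 nm with signal-to-noise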
# [18] = probe aNog binding to arrayed compounds – biochemical, biotinylated probe, 635/667 nm fluorescence, primary screen (AID 1115); conditions: small-molecule microarray, higher = more signal;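 note: probe is biotinylated aNog protein used at 0.15 µg/mL for 1 h at 4 C; z-score combines 667 nm fluorescence of each spot with its signal to noise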
# [19] = target: Torsin-1A-interacting protein 1 (Homo sapiens) (UniProt Q5JTV8); assay: compound microarray binding of lysate hLAP1 – cell lysate, small-molecule microarray, COS7 lysate, 635/667 nm fluorescence, primary screen (AID 1116); conditions: 635 nm fluorescence, higher = more signal
# [20] = target: Alpha-bungarotoxin (Bungarus multicinctus) (UniProt P60615); assay: compounds binding labelled alpha-BTX control protein – biochemical, small-molecule microarray, Alexa647 label, 635/667 nm fluorescence, artefact control for SMM control protein annotation, profiling panel (AID 1117); conditions: alpha-BTX-A647 binding fluorescence, higher = more signal
# Chain of Alpha-bungarotoxin (Bungarus multicinctus) (P60615 whole entry, looked up): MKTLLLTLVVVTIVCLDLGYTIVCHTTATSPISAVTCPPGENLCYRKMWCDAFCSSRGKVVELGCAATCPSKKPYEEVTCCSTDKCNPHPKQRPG
# Chain of Torsin-1A-interacting protein 1 (Homo sapiens) (Q5JTV8 whole entry, looked up): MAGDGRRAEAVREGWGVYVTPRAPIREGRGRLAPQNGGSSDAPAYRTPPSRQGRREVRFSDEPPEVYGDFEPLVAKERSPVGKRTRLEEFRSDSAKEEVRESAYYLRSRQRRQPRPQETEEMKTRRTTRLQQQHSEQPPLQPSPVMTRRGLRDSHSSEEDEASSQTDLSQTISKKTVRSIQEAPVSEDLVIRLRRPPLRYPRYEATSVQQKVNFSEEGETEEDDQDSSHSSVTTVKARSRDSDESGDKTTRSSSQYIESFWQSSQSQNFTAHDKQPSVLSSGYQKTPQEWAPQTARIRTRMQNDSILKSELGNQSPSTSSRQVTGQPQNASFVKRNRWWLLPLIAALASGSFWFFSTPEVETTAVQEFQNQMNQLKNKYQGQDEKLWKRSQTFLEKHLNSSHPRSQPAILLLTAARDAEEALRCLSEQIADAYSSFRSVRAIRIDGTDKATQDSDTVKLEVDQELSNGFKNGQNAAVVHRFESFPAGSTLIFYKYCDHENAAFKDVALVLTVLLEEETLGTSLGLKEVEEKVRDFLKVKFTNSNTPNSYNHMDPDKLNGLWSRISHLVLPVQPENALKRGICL
# Chain of Follistatin-related protein 3 (Homo sapiens) (O95633 whole entry, looked up): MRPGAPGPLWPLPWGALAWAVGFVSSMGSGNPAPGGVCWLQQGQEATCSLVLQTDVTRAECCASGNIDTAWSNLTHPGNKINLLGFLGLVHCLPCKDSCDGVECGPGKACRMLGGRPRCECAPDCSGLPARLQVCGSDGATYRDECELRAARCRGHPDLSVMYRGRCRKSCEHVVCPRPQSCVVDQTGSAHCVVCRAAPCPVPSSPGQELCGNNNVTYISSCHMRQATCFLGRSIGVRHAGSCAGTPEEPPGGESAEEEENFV
# Chain of Fibroblast growth factor 10 (Homo sapiens) (O15520 whole entry, looked up): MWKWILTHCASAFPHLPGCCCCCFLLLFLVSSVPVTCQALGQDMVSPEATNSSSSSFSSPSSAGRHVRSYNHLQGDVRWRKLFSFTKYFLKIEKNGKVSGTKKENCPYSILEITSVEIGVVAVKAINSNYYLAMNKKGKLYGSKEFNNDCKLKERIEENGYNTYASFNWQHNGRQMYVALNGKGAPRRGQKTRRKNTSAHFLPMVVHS
# Chain of Left-right determination factor 2 (Homo sapiens) (O00292 whole entry, looked up): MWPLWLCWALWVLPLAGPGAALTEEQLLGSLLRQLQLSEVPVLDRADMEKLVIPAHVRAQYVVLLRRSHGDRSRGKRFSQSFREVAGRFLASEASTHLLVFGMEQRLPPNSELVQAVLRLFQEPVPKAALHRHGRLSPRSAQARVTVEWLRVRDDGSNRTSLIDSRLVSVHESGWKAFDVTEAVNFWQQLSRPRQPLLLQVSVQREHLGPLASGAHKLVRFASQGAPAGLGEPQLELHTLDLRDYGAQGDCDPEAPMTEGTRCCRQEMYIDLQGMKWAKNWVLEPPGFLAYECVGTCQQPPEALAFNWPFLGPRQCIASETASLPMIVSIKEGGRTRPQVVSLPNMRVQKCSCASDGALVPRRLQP
# Chain of Epidermal growth factor receptor (Homo sapiens) (P00533 whole entry, looked up): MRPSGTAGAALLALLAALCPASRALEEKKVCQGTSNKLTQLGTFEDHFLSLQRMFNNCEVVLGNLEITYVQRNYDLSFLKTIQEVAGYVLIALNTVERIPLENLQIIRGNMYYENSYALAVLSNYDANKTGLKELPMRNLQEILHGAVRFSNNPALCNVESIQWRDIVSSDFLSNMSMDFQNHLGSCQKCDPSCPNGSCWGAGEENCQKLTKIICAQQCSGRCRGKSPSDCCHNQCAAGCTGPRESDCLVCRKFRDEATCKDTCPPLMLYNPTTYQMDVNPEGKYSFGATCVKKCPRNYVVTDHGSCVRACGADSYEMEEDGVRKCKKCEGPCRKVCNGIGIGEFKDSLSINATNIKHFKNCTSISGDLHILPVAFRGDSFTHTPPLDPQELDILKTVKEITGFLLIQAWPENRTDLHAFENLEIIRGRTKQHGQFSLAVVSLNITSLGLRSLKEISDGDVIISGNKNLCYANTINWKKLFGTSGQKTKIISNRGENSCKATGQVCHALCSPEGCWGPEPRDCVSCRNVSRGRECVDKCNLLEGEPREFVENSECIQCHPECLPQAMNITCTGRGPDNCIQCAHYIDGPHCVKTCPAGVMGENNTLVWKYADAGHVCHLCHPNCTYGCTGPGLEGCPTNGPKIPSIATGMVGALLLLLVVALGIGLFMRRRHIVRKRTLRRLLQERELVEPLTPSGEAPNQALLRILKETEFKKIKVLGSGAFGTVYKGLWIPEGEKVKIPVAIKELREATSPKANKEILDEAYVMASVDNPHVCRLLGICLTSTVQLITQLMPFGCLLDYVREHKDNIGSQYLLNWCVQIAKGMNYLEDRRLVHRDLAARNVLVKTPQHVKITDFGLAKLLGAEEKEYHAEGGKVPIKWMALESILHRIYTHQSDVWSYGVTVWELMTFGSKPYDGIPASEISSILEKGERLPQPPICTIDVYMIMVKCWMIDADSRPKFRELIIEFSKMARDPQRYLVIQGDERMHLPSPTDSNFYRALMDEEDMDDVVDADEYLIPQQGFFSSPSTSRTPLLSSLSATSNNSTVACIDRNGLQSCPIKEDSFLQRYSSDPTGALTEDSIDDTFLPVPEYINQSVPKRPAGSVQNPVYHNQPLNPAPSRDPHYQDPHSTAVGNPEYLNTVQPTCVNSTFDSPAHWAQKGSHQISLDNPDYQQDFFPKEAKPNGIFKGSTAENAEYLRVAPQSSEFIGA
# Chain of Dickkopf-related protein 1 (Homo sapiens) (O94907 whole entry, looked up): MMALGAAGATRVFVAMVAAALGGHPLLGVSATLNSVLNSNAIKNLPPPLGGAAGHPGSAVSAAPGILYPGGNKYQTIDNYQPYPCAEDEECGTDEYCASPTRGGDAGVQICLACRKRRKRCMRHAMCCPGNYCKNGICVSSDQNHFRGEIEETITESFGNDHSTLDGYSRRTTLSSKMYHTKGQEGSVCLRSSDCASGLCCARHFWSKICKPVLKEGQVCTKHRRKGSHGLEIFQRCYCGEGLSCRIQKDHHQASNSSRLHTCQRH
Structure (SMILES),composite z-score [1],composite z-score [2],composite z-score [3],z-score [4],composite z-score [5],composite z-score [6],composite z-score [7],composite z-score [8],composite z-score [9],composite z-score [10],composite z-score [11],z-score [12],composite z-score [13],composite z-score [14],composite z-score [15],composite z-score [16],composite z-score [17],composite z-score [18],composite z-score [19],composite z-score [20]
COc1ccc([Si](C)(C)[C@H]2[C@H](CC(=O)N3Cc4ccccc4C[C@H]3CO)O[C@@]3(C(=O)N(c4ccccc4)c4ccccc43)[C@@H]2C)cc1,1.64,-0.179,-0.339,-0.691 (inactive),1.11,1.27,1.13,1.45,0.75,1.47,1.35,-3.46,0.949,0.392,-0.987,0.127,-0.0119,-0.542,1.7,1.69
COc1ccc(CCNC(=O)[C@@H]2c3ccccc3C(=O)N(Cc3ccccc3OC)[C@H]2c2ccc(CO)cc2)cc1,1.1,-0.381,0.508,0.295 (inactive),0.454,0.931,0.0744,0.172,0.0163,0.414,1.16,-1.27,-0.321,0.527,-0.103,-0.0398,-0.423,0.938,0.966,0.75
CC(C)[Si](C#CCCc1ccccc1)(O[C@H](c1ccccc1)c1cn(Cc2ccccc2)nn1)C(C)C,0.431,-0.069,-0.496,0.105 (inactive),0.559,1.28,0.618,0.773,0.611,0.152,1.32,-1.53,0.345,0.138,-0.662,-0.0239,-0.338,-0.0827,0.427,0.544
CN1C(=O)C2C(C1=O)C1C=C(CCCO)C2C(C2CC2)N1Cc1cccc(OC(F)(F)F)c1 (stereo not given),1.79,-0.656,0.512,-0.511 (inactive),-0.268,0.393,-0.783,0.0703,-0.521,0.722,1.4,-1.4,-0.306,0.807,0.951,-0.0944,-0.0709,-0.0964,1.56,0.786
CCCC[C@H]1C[C@@H]1[C@@H]1N(C(C)=O)[C@H](c2cccc(OC)c2)CC12CC2,-0.497,0.692,0.878,-1.86 (inactive),0.0847,0.114,-0.0128,0,-0.556,0.596,-0.223,-0.103,-0.305,1.03,0.878,-0.0276,0.0278,-0.643,0.632,0.154
CCCCC(O)C1C=CC2C(=O)N(c3ccccc3)C(=O)C2N1Nc1ccc([N+](=O)[O-])cc1 (stereo not given),1.2,0.379,0.21,-0.846 (inactive),0.435,1.32,0.0456,1.3,-0.105,0.329,1.39,-0.744,0.0256,0.521,-0.118,0.0324,0.036,-0.343,0.853,0.553
